The values that follow come from PubChem BioAssay.

The source made the active and inactive calls. Unless noted, the rule behind the calls is not given here.

Experiment [1] deals with Wnt5a (protein binding on small-molecule microarray). Nature of the experiment: small molecules binding Wnt5a protein – biophysical, small-molecule microarray, 635/667 nm fluorescence, primary screen (AID 1142).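 Note: fluorescence read at 667 nm with signal to noise per printed feature.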 The note with it: 635 nm fluorescence, higher = more signal.
Experiment [2] can be described thus: ATP-based viability of Huh7 replicon cells – cell-based, CellTiter-Glo luminescence, basal, 48 h, cytotoxicity control for HCV replication inhibitor project, primary screen (AID 1143).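 Note: Huh7 hepatoma cells carrying a hepatitis C replication reporter with no stimulus; test concentration not given here.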 The note with it: higher = more signal, called active from +8 up or from −8 down. (In antiviral work, replicon cells carry a viral genome segment that copies itself.)
Experiment [3] is described as follows: Pseudomonas biofilm growth suppression – PAO1 strain, BacTiter-Glo luminescence, LB-PBS, primary screen (AID 1144). The conditions noted are these: P. aeruginosa PAO1 biofilm, 12 h, higher = more signal.
Experiment [4] can be described thus: basal CRE-LacZ reporter activity in PC12 – cell-based, unstimulated, primary screen (AID 1145). The note with it: no forskolin, luminescence, 4.5 h, higher = more signal, called active from +8 up or from −8 down.
The nature of experiment [5]: forskolin-driven CRE-LacZ activity in PC12 – cell-based, CRE-LacZ reporter, forskolin-stimulated, primary screen (AID 1146).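 Note: PC12 cells with 6xCRE LacZ reporter stimulated by forskolin 10 µM; beta-galactosidase reporter signal reflecting CREB driven transcription.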 The note with it: luminescence, 4.5 h, higher = more signal, called active from +8 up or from −8 down.
Experiment [6] addresses Streptavidin (Streptomyces avidinii) (UniProt P22629). As to the kind of experiment: compounds binding control protein streptavidin – biophysical, small-molecule microarray, 635/667 nm fluorescence, artefact control for SMM compound annotation, primary screen (AID 1147).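 Note: signal reflects streptavidin binding to arrayed compounds as a control protein.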 The note with it: higher = more signal.
Experiment [7] is described as follows: probe aInhba binding on compound microarray – biochemical, small-molecule microarray, 635/667 nm fluorescence, primary screen (AID 1148).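 Note: score merges 667nm spot fluorescence with signal-to-noise for antibody binding to printed compounds.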 The conditions noted are these: higher = more signal.
Experiment [8] has as its target Torsin-1A (Homo sapiens) (UniProt O14656). Nature of the experiment: TOR1A wild-type binding on microarray – cell lysate, small-molecule microarray, lysate, 635/667 nm, primary screen (AID 1149). The conditions noted are these: COS7 hTOR1A-WT lysate, 635 nm fluorescence, higher = more signal.
Experiment [9] has the same target. As to the kind of experiment: torsin A mutant lysate binding on microarrays – cell lysate, small-molecule microarray, COS7 lysate, 635/667 nm fluorescence, primary screen (AID 1150).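 Note: score pools 667 nm emission and signal to noise measuring lysate protein binding.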 The note with it: COS7 hTOR1A mutant lysate, 635 nm fluorescence, higher = more signal.
The subject of experiment [10] is Sonic hedgehog protein (Shh). As to the kind of experiment: Sonic hedgehog microarray binding compounds – biochemical, small-molecule microarray, 635/667 nm fluorescence, primary screen (AID 1151).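 Note: Shh protein binding to compounds spotted on small-molecule microarray slides; score combines spot fluorescence intensity with signal-to-noise across triplicate slides.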 The note with it: 635 nm fluorescence, higher = more signal.

Streptavidin (Streptomyces avidinii), sequence (P22629 whole entry, looked up): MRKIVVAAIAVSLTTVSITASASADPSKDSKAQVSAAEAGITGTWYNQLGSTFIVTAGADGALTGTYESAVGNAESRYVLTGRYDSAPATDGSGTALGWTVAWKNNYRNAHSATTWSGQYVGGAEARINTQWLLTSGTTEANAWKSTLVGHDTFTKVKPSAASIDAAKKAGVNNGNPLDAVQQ
Torsin-1A (Homo sapiens), sequence (O14656 whole entry, looked up): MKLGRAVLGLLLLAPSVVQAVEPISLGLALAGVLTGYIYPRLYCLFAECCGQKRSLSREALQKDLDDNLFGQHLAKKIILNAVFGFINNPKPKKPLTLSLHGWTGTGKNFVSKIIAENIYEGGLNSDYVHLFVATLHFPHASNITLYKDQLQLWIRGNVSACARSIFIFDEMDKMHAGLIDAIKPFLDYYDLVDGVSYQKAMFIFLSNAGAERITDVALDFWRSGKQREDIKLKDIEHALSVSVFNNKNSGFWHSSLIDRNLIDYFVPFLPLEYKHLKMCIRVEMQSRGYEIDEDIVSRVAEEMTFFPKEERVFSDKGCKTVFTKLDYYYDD

Turning to `COc1ccc(C(=O)Nc2cccc(CN3C(=O)[C@]4(O[C@H](CCO)[C@@H]([Si](C)(C)c5ccc(OC)cc5)[C@@H]4C)c4ccccc43)c2)cc1`, the composite z-score in experiment [1] is 0.24; in experiment [6], 0.388; in [7] it was -0.121; with Torsin-1A (Homo sapiens) [8], 0.271; with Torsin-1A (Homo sapiens) [9] it was 0.424; in experiment [10] it was 1.83. Further, the z-score was -8.03 (active) in experiment [2], -0.694 (inactive) in [3], 10.9 (active) in experiment [4] and -1.29 (inactive) in [5].

Consider `COCCOC(=O)N1C(=O)[C@@]2(c3ccccc31)[C@H](c1ccc(O)cc1)N1[C@H](c3ccccc3)[C@H](c3ccccc3)OC(=O)[C@H]1[C@@H]2C(=O)NC[C@H](O)c1ccccc1`, for which the composite z-score in experiment [1] was -0.0136; in experiment [6], -0.551; in experiment [7], 0.0051; with Torsin-1A (Homo sapiens) [8] it was 0.849; with Torsin-1A (Homo sapiens) [9], 0.805; in experiment [10] it was 0.474. For the same compound, the z-score was -1.03 (inactive) in [2], 0.494 (inactive) in [3], 0.595 (inactive) in experiment [4] and 1.31 (inactive) in [5].

As to `COC(=O)C(CC#Cc1ccc2c(c1)[C@]1(C(=O)N2)[C@H](c2ccc(O)cc2)N2[C@H](c3ccccc3)[C@H](c3ccccc3)OC(=O)[C@H]2[C@@H]1C(=O)Nc1nc2ccccc2s1)C(=O)OC`, the composite z-score in experiment [1] turned out to be 0.695; in experiment [6], 0.458; in [7] it was 0.373; with Torsin-1A (Homo sapiens) [8] it was 1.41; with Torsin-1A (Homo sapiens) [9], 1.21; in experiment [10], 1.62. For the same compound, the z-score is -2.01 (inactive) in [2], -1.45 (inactive) in experiment [3], 1.15 (inactive) in experiment [4] and -0.5 (inactive) in experiment [5].

Consider `C=C(CCCC)C(=O)CC[C@H](OC(C)=O)c1cccc(OCCO)c1`, for which the composite z-score in experiment [1] is -0.247; in experiment [6], -0.613; in experiment [7], -0.183; in the experiment with Torsin-1A (Homo sapiens) [8] it was -0.576; with Torsin-1A (Homo sapiens) [9], -0.132; in [10], 0.103. For the same compound, the z-score in experiment [2] is -3.51 (inactive); in experiment [3], 0.428 (inactive); in experiment [4] it was 0.914 (inactive); in experiment [5] it was -0.057 (inactive).

Take `OC([C@@H]1CC(c2ccccc2)=NO1)[C@H]1CC(c2ccccc2)=NO1` (stereo not given in full): the composite z-score in experiment [1] was 0.0286; in experiment [6], 0.133; in experiment [7], 0.027; in the experiment with Torsin-1A (Homo sapiens) [8], 0.0801; with Torsin-1A (Homo sapiens) [9], -0.174; in experiment [10] it was 0.394. For the same compound, the z-score in experiment [2] is -0.263 (inactive); in experiment [3] it was -0.00202 (inactive); in experiment [4], 2.31 (inactive); in experiment [5], -0.487 (inactive).

For the compound `CC(C)C(=C=CC[C@@H](O)c1ccccc1OCCO)CCO`, the composite z-score in experiment [1] was -0.0322; in experiment [6], 0.666; in experiment [7], -0.016; with Torsin-1A (Homo sapiens) [8] it was -0.502; with Torsin-1A (Homo sapiens) [9], -0.455; in [10] it was 0.575. In addition, the z-score was -3.75 (inactive) in experiment [2], 0.0933 (inactive) in experiment [3], 5.12 (inactive) in experiment [4] and -0.366 (inactive) in experiment [5].

Regarding `N#Cc1ccc(NN2C(C(O)c3c(F)cccc3Cl)C=CC3C(=O)N(c4ccccc4)C(=O)C32)cc1` (stereo not given), the composite z-score in experiment [1] is 0.607; in experiment [6] it was 1.35; in experiment [7], 0.419; with Torsin-1A (Homo sapiens) [8], 0.513; with Torsin-1A (Homo sapiens) [9], 1.35; in [10], 0.585. Further, the z-score in [2] was 0.17 (inactive); in experiment [3], -1.11 (inactive); in experiment [4], 0.622 (inactive); in experiment [5], 0.201 (inactive).

Regarding `COC(=O)[C@@]1(Cc2ccccc2)[C@H]2c3cc(C(=O)N(C)C)n(CCSCCO)c3C[C@H]2CN1C(=O)c1ccccc1`, the composite z-score in [1] is 0.197; in experiment [6], 0.357; in experiment [7] it was -0.0589; with Torsin-1A (Homo sapiens) [8], -0.0487; in the experiment with Torsin-1A (Homo sapiens) [9], 0.796; in [10], -0.931. The z-score in [2] is -0.432 (inactive); in experiment [3], 0.33 (inactive); in experiment [4] it was 0.397 (inactive); in experiment [5] it was 0.695 (inactive).

On to `CN1C(=O)C2C=CC(C(O)c3cccs3)N(Nc3ccccc3)C2C1=O` (stereo not given), for which the composite z-score in experiment [1] was 0.455; in experiment [6] it was 0.389; in experiment [7], 0.406; with Torsin-1A (Homo sapiens) [8], 0.757; with Torsin-1A (Homo sapiens) [9], 0.738; in experiment [10], 0.251. Further, the z-score in experiment [2] was 0.593 (inactive); in experiment [3], -0.0101 (inactive); in experiment [4] it was 0.426 (inactive); in [5] it was 0.711 (inactive).

For `COc1ccc([Si](C)(C)[C@H]2[C@H](CC(=O)N3CCC[C@H]3CO)O[C@@]3(C(=O)N(Cc4cccc(N5C(=O)c6cccc7cccc5c67)c4)c4ccccc43)[C@@H]2C)cc1`, the composite z-score in [1] stood at 1.08; in experiment [6], 0.309; in experiment [7] it was 0.392; in the experiment with Torsin-1A (Homo sapiens) [8], 0.84; in the experiment with Torsin-1A (Homo sapiens) [9], 0.836; in experiment [10], 2.21. Besides, the z-score in experiment [2] is -3.59 (inactive); in experiment [3], 0.346 (inactive); in [4], 1.46 (inactive); in [5], 1.16 (inactive).

In the case of `C=CCOC(=O)[C@@H]1[C@H]2C(=O)O[C@H](c3ccccc3)[C@H](c3ccccc3)N2[C@H](c2ccc(OCCOC(=O)[C@@H]3C[C@@H]4C(=O)N[C@@H](Cc5ccccc5)C(=O)N4[C@@H]3c3ccc(O)cc3)cc2)[C@@]12C(=O)Nc1ccc(I)cc12`, the composite z-score was found to be 0.425 in [1]; 0.122 in [6]; 0.0154 in experiment [7]; 0.521 with Torsin-1A (Homo sapiens) [8]; 0.38 with Torsin-1A (Homo sapiens) [9]; 2.22 in experiment [10]. The z-score in [2] is -1.28 (inactive); in experiment [3] it was -0.606 (inactive); in experiment [4], -0.537 (inactive); in [5] it was -0.526 (inactive).
